# Rows were chosen to be rich in hits. Some 9.9% of all compounds tested hit in one or more screens of this group.
# KB-V1 MDR tox – qHTS assay for MDR1-selective chemotherapeutics: Primary screen using the drug-selected MDR subline cells KB-V1. KB-V1 MDR cells viability, CellTiter-Glo, 72 h. 3.4% of 400,000 active. Potency, µM (series often up to 46.1 µM), usual class: cytotoxic. AID 1347076, 2019; note: potency is the fitted concentration of half-maximal effect; % is set by controls: 0 for no effect and ±100 for the full control effect; nearly all actives have a fitted effect of over 60% in size
#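 KB-V1 cells (P-gp-expressing MDR subline of KB-3-1) in phenol-red-free DMEM with 10% FBS were exposed to library compounds over a concentration series for 72 h at 37 degrees C. Viability read by CellTiter-Glo luminescence; concentration-effect curves fitted after normalization.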
# SW480 rerep – A quantitative high throughput screen for small molecules that induce DNA re-replication in SW480 colon adenocarcinoma cells. SW480 DNA re-replication, Hoechst DNA content imaging, 48 h. 1.8% of 340,000 active. Potency, µM (top dose mostly 46.1 µM), without a hit: at the highest dose re-replication activation, actives largely listed as activators; note: potency is the fitted concentration of half-maximal effect; % of control where 0% means no effect; nearly all actives have a fitted effect of over 55% in size
#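 Image-based read-out: total Hoechst fluorescence of nuclei (405 nm excitation, 500-530 nm emission), with hits raising the fraction of high-intensity nuclei. SW480 colon cells incubated 48 hr with compounds at 37 C.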
# KB-3-1 cytotox – qHTS assay for MDR1-selective chemotherapeutics: Primary screen using the parental adenocarcinoma cell KB-3-1. 1.4% of 400,000 active. KB-3-1 viability, CellTiter-Glo ATP luminescence, 72 h. Potency, µM (doses to about 46.1 µM), actives largely listed as cytotoxic; note: potency is the fitted concentration of half-maximal effect; % is set by controls: 0 for no effect and ±100 for the full control effect; nearly all actives have a fitted effect of over 60% in size
#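 Parental KB-3-1 adenocarcinoma cells in phenol-red-free DMEM with 10% FBS were pin-treated with compounds at several concentrations, incubated 72 h at 37 °C, and viability read by CellTiter-Glo luminescence; concentration-effect curves were fitted after normalization.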
# MCF10A rereplic – A quantitative high throughput screen for small molecules that induce DNA re-replication in MCF 10a normal breast cells. 2.9% of 350,000 active. MCF 10A DNA re-replication, Hoechst nuclear intensity, 48 h. AID 624296, 2012. Potency, µM (series often up to 46.1 µM), inactives show at the highest dose activity, positive = re-replication, most hits filed as activators; note: potency is the fitted concentration of half-maximal effect; % of control where 0% means no effect; nearly all actives have a fitted effect of over 50% in size
# IL1B secr inh – qHTS for Inhibitors of Inflammasome Signaling: IL-1-beta AlphaLISA Primary Screen | activity change, % at 57.5 µM | THP-1 LPS/ATP IL-1B secretion, AlphaLISA, 16 h; hits give low values | 4.7% of 360,000 active; in the data active = activity change below about -50%; inconclusive = mostly about -30% to -49%; note: % is set by controls: 0 for no effect and ±100 for the full control effect
#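 Secreted IL-1B measured by AlphaLISA bead assay after 16 h compound exposure of THP-1 cells; compounds (final up to 57.5 uM) added 1 h before LPS (250 ng/mL) and ATP (1.25 mM) stimulation; lower signal means less secretion.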
# An asterisk follows results filed as active; i = inactive; ? = inconclusive; . = not tested or not shown; [ ] = dose if it differs, or a comment. Unless noted, calls come from the whole dose curve; as a rule, active = well fitted curve in the direction sought with a large enough effect; inconclusive = small, poorly fitted or top-dose-only effect, or another doubt; inactive = no such curve, though single readings can be large; an effect the other way counts as inactive or inconclusive.
SMILES,KB-V1 MDR tox,SW480 rerep,KB-3-1 cytotox,MCF10A rereplic,IL1B secr inh
CC1=C(C(=O)N(C(C)C)C(C)C)CC(CC(=O)NCc2cccs2)C(=O)N1CCC1=CCCCC1 (stereo not drawn),?,.,i,.,-24.2
N#C/C(=C\C=C\c1ccccc1[N+](=O)[O-])C(=O)NC1CCCCC1,?,?,i,9.2µM*,-104.0*
O=C(COC(=O)c1ccc(Cl)c([N+](=O)[O-])c1)NC1CCCC1,i,-1.5%,i,9.9%,-0.3
C#CCNC(=O)C1=C[C@H](c2csc3ccccc23)C[C@H](OCc2ccc(CO)cc2)O1,i,?,i,2.06µM*,-27.7
O=C(NCc1ccco1)C(c1ccncc1)N(C(=O)Cn1nnc2ccccc21)c1ccccc1F (stereo not drawn),i,-6.8%,i,2.2%,-8.5
Cc1oc2ncn(CC(C)C)c(=O)c2c1C(=O)N(CCN(C)C)Cc1ccccc1,i,.,i,.,.
O=C(O)COc1ccccc1C(Nc1cccnc1)c1cc(Cl)c2cccnc2c1O (stereo not drawn),i,14.9%,i,9.2µM*,29.9
Cc1ccc(CN(Cc2ccco2)c2cnc(S(C)(=O)=O)nc2C(=O)Nc2ccccc2Br)o1,i,.,i,.,.
O=C(CC(C(=O)NCc1ccccc1)c1nc2ccccc2c(=O)[nH]1)NCc1ccccc1 (stereo not drawn),?,129.4%,i,9.5%,10.3
CC(C)Cc1nc2oc3c(NCCCN4CCOCC4)ncnc3c2c2c1CCC2,i,?,?,28.1%,-59.2*
COc1ccc(S(=O)(=O)N2CCC(C(=O)NCCC(=O)NCc3cccnc3)CC2)cc1,i,.,i,.,-5.6
O=C(N/N=C/c1ccncc1)c1cccc(NC(=O)c2ccc(Cl)cc2)c1,i,-4.4%,i,-3.0%,29.0
COc1ccc2oc(C(=O)NCc3ccccc3CN3CCCC3)c(C)c2c1,i,-4.4%,i,11.6%,-22.3
CCCCc1ccc(NC(=O)CSc2nc(=O)n(CCN3CCOCC3)c3c2CCC3)cc1,i,-3.8%,i,20.3%,-70.1*
CCCOc1ccc(/C=N/Nc2ccc(C(=O)O)cc2)c(OCCC)c1,i,?,i,7.31µM*,?
CN(C)CCCNC(=O)c1cc2sc3ccccc3c2s1,i,?,i,7.31µM*,-118.0*
COc1ccc(Cl)cc1NC(=O)CN(C)C(=O)c1ccc(N2CCCCC2)c([N+](=O)[O-])c1,?,4.3%,14.6µM*,-1.7%,-14.2
CC(C)Cn1c(/C=N/Nc2nc3ccccc3[nH]2)nc2ccccc21,?,?,16.4µM*,10.0%,62.3
CCNS(=O)(=O)c1ccc(CCC(=O)N2CCN(c3cccc(Cl)c3)CC2)cc1,i,-5.3%,i,9.8%,-51.4*
CCc1cccc2sc(N3CCN(C(=O)c4ccc([N+](=O)[O-])o4)CC3)nc12,?,?,?,3.66µM*,-102.9*
Cc1coc2c(C)c3oc(=O)c(CCC(=O)N4CCC(C(=O)NCCCC(=O)O)(c5ccccc5)CC4)c(C)c3cc12,?,-19.1%,i,-2.7%,-9.4
CCC(=O)N1CCc2cc(S(=O)(=O)NC(C(=O)NCc3ccc(OC)cc3)C(C)C)ccc21 (stereo not drawn),i,.,i,.,.
Cc1ccc(NC(=O)CCCCCC2NC(=O)NC2C)cc1 (stereo not drawn),i,-0.3%,i,-2.0%,-95.3*
CC(C)(C)c1ccc(CC(=O)N2CCC2(C)C(=O)NS(=O)(=O)c2ccccc2)cc1 (stereo not drawn),i,.,i,.,-73.8*
CC(=O)c1ccc(N2CCN(C(=O)c3ccc4c(c3)OCO4)CC2)cc1,.,-7.5%,.,5.4%,-0.1
SMILES,KB-V1 MDR tox,SW480 rerep,KB-3-1 cytotox,MCF10A rereplic,IL1B secr inh
O=[N+]([O-])c1cccc(COc2ncnc3cc([N+](=O)[O-])ccc23)c1,i,8.0%,i,8.9%,76.0
O=C(NC1CCN(Cc2ccccc2)CC1)c1cc(S(=O)(=O)Nc2ccc(F)cc2)ccc1Cl,i,0.5%,?,15.1%,-68.5*
Cc1ccc(S(=O)(=O)N2C[C@H]3C(=O)C[C@@H](c4cccs4)N(S(=O)(=O)c4ccc(C)cc4)[C@H]3C[C@H]2c2ccccc2)cc1,i,.,i,.,-57.7*
CCn1nc(C(=O)Nc2nc3ccc(C)cc3s2)c2ccccc2c1=O,i,20.6µM*,i,23.1µM*,-8.0
Cc1cccc(Cn2c(=O)n(-c3ccc(CC(=O)NCc4ccco4)cc3)c(=O)c3sccc32)c1,?,?,23.1µM*,?,-12.9
O=C(Nc1cccc([N+](=O)[O-])c1)c1ccc([N+](=O)[O-])o1,?,.,i,.,-103.2*
CCCCCOc1ccc(/C(C)=N/NC2=NCCN2)cc1,i,?,i,20.3%,-65.6*
Cc1onc(-c2ccccc2Cl)c1C(=O)N1CCN(C/C=C/c2ccccc2)CC1,14.6µM*,?,i,?,-51.9*
Cc1ccc2c(=O)cc(C(=O)Nc3ccc(S(=O)(=O)N(C)c4ccccc4)cc3)oc2c1C,?,.,i,.,.
O=[N+]([O-])c1cc(S(=O)(=O)Nc2ccccc2)ccc1N1CCN(c2ccccc2)CC1,?,?,i,?,-63.9*
COc1ccc(-c2[nH]nc3oc(=O)cc(C)c23)cc1,i,-6.8%,i,25.3%,9.5
Cc1ccc2nc(N3CCN(C(=O)CCC(=O)O)CC3)nc(-c3ccccc3)c2c1,i,14.3%,i,20.6µM*,-6.8
Cc1ccc(N2CC(C(=O)Nc3ccc(S(=O)(=O)N4CCOCC4)cc3)CC2=O)cc1Cl (stereo not drawn),i,-3.0%,i,-1.5%,0.9
O=C(CC1SC(=O)NC1=O)Oc1ccc(/C=N/NC(=O)c2ccccc2O)cc1 (stereo not drawn),i,-34.5%,i,-2.4%,7.1
Cc1ccc(C(=O)NNC(=O)C2CCN(c3nccc(C)n3)CC2)cc1,i,-0.1%,i,1.9%,19.7
Cc1ccc(-c2nc(CS(=O)(=O)CC(=O)N3CCc4ccccc4C3)c(C)o2)cc1,?,15.3%,18.4µM*,6.7%,-16.6
CNC(=S)N1CCc2cc(OC)c(OC)cc2C1COc1ccc(F)cc1 (stereo not drawn),i,-5.0%,i,12.7%,?
COc1ccccc1N(CC(=O)N(C)Cc1ccccc1)S(=O)(=O)c1cccs1,i,-46.2%,i,14.9%,2.6
Oc1ccc(-c2csc(Nc3ncccn3)n2)cc1,i,-5.3%,i,4.2%,?
